PLAP act = activators of human placental alkaline phosphatase; 96,000 compounds, 1.2% hits; AID 696; activation fold at 20 µM; purified PLAP enzyme, luminescent substrate read-out; hits give high values; P05187; in the data active = activation fold above about 2
Target sequence (P05187 whole entry, looked up): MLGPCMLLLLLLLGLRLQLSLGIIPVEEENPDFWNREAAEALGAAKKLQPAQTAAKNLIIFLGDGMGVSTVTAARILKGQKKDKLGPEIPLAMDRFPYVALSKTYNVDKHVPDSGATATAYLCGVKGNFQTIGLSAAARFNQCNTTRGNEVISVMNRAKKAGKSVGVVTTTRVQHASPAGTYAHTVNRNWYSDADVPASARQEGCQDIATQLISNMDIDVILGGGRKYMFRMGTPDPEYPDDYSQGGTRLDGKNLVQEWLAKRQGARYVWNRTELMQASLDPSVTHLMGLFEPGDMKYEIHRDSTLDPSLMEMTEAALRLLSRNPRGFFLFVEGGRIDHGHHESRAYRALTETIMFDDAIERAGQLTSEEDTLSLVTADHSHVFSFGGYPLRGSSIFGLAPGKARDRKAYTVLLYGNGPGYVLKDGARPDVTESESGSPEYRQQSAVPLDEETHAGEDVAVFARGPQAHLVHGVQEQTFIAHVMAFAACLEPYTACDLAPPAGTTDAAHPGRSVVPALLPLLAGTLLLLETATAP
CYP2C19 act = cytochrome P450 2C19 (human) activation | recombinant CYP2C19, luciferin-H EGE luminescence; hits give high values; 0 = fully inhibited enzyme, 1 = untreated enzyme | P33261 | activation factor at 5 µM | 96,000 tested, under 10 active;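 active = activation factor of at least 2 at 5 µM in the primary screen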
CYP2C19 inh = human CYP2C19 inhibition | P33261 | AID 778 | 96,000 compounds, 21% hits | CYP2C19 Supersomes, luciferin-H EGE luminescence, 30 min | inhibition, % at 5 µM;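 active = CYP2C19 inhibition above a set limit at 5 µM in the primary screen, cut at about 50% in these data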
CYP2C9 activ = CYP2C9 (human) activation | P11712 | recombinant CYP2C9, luciferin-H conversion, luminescence; hits give high values; factor 1 = untreated enzyme, 0 = blocked | activation factor at 5 µM | 96,000 compounds, 1.4% hits | AID 1024;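 active = activation factor of 2 or more for CYP2C9 at a 5 µM dose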
CYP2C9 inhib = blocks human cytochrome P450 2C9 | P11712 | 96,000 compounds, 20% hits | CYP2C9 Supersomes, luciferin-H conversion, luminescence | inhibition, % at 5 µM | AID 777;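 active = blocking of liver enzyme CYP2C9 beyond about 50% at 5 µM, limit read from the data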
Of the large screens only hits and unclear results are named; the others gave an inactive call. This is a sample that favours compounds with a hit; in the whole collection about 31% have one here.

O=C(Cc1ncn[nH]1)NCCc1ccccc1	PLAP act 2.4
N#Cc1c(NCCCO)nc(-c2ccco2)c2c1CCCC2	CYP2C19 inh 61, CYP2C9 inhib 92
COC(=O)c1sc2cc(C(F)(F)F)cnc2c1-c1ccccc1	CYP2C9 inhib 59
COc1ccc2c3c(c(=O)oc2c1OCC(N)=O)CCCC3	CYP2C9 activ 2.5
Cc1ccc2c(n1)sc1c(-c3ccccc3)c(C#N)c(N)nc12	none
Cc1cc(C)cc(OCC(=O)Nc2cccc(C(=O)O)c2)c1	none
CCOC(=O)c1ccc(NC(=O)c2ccccc2)cc1	none
C=CCc1cccc2cc(C(=O)NC)c(=O)oc12	none
COc1ccc(OC)c(CN2C(=O)c3ccccc3C2C(=O)NCc2cccnc2)c1 (stereo not given)	CYP2C19 inh 57, CYP2C9 inhib 51
O=C(Nc1ccncc1)Nc1ccc(F)cc1F	CYP2C19 inh 97, CYP2C9 inhib 83
CCC1CCCCN1C(=O)COc1cc(=O)n(C)c2ccccc12 (stereo not given)	CYP2C19 inh 59
CCOc1ccccc1C(=O)NCCCN1CCN(CCCNC(=O)c2ccccc2OCC)CC1	none
CS(=O)(=O)N(CC(=O)NCC1CCCO1)c1ccc(Cl)c(Cl)c1 (stereo not given)	none
CC(NC(=O)C1CC2CCCC(C1)C2=O)c1ccccc1 (stereo not given)	none
O=C(CCCOc1ccc(Cl)cc1)NCC1CCCO1 (stereo not given)	none
CCC(CC)c1nnc(NC(=O)c2c(C)nn(Cc3ccccc3Cl)c2C)s1	CYP2C9 inhib 52.3
COc1ccc2c(CC(=O)OCC(=O)c3ccc(F)cc3)coc2c1	none
COc1ccccc1NC(=S)NC(=O)c1ccc(-c2ccc(Cl)cc2)o1	none
Cc1ccc(S(=O)(=O)NCCC(=O)NCc2ccc3c(c2)OCO3)cc1C	CYP2C9 activ 2.1
Cc1cc(-c2c(C)[nH]n(-c3ccc(Cl)cc3)c2=O)n(-c2ccc(Cl)cc2)n1	CYP2C9 inhib 60
CC(C)(C)OC(=O)N1CCC(C(=O)N[C@@H](Cc2ccccc2)C(=O)O)CC1	none
Cc1cc(Nc2nc3ccccc3nc2Cl)n(-c2ccc([N+](=O)[O-])cc2)n1	none
CNS(=O)(=O)c1cnccc1N1CCN(c2cccc(Cl)c2)CC1	CYP2C19 inh 58
Cc1ccc(C)c(C(=O)CSc2n[nH]c(-c3ccncc3)n2)c1	CYP2C19 inh 98.3, CYP2C9 inhib 99.4
COc1ccc(Cl)cc1NC(=S)NCCc1c[nH]c2ccccc12	CYP2C19 inh 92, CYP2C9 activ 2.3
CCOCCCNC(=O)CN(Cc1ccc(Cl)cc1)S(C)(=O)=O	none
CCCn1c2ccccc2c2nc3ccccc3nc21	CYP2C19 inh 54, CYP2C9 inhib 69
CCC1(COC(=O)Nc2cccc(Cl)c2)COC1	none
CN(C)c1ccnc(-n2cccc2/C=N/OCc2ccc(F)cc2Cl)c1C#N	CYP2C19 inh 98, CYP2C9 inhib 96
O=S(=O)(/N=C(/Sc1ccccc1)c1ccccc1)c1ccccc1	CYP2C19 inh 96, CYP2C9 inhib 96
O=C(NCCc1ccccc1)C(=O)N/N=C/c1ccccc1C(F)(F)F	none
Cc1c(C(=O)N2CCC(C(N)=O)CC2)sc(N)c1C#N	none
COc1ccccc1NC(=S)NCCc1ccc(Cl)cc1	CYP2C19 inh 71
COc1ccc(CN=Cc2c(C(F)(F)F)[nH][nH]c2=O)cc1	none
CCCC1(C(=O)O)NC(c2ccc(OC)cc2O)C2C(=O)N(c3ccc(OC)cc3)C(=O)C21 (stereo not given)	none
O=C(CCN1C(=O)COc2ccccc21)NCCCN1CCc2ccccc2C1	none
COc1ccc(C)cc1S(=O)(=O)N1CCN(S(=O)(=O)c2cc(C)ccc2OC)C(C)C1 (stereo not given)	CYP2C19 inh 99.9, CYP2C9 inhib 98.7
CCOC(=O)c1c(C2CCN(C(=O)OCC)CC2)nc2ccccn12	CYP2C9 inhib 72
COc1ccc(S(C)(=O)=O)cc1S(C)(=O)=O	none
O=c1cc(N2CCN(Cc3ccccc3)CC2)[nH]c(=O)n1-c1ccc(Br)cc1	none
CCn1c(=O)cc(SCC(=O)NCCCN2CCN(c3ccccc3F)CC2)c2ccccc21	none
COC(=O)Oc1ccc(/C=N/NC(=O)CSCc2ccccc2Br)cc1OC	CYP2C19 inh 56.5, CYP2C9 inhib 67.4
O=C(Cn1cc2c(n1)CCCC2)NCCCN1CCN(c2ccccc2F)CC1	none
CCOC(=O)Cc1[nH]nc2c1C(c1ccoc1)C(C#N)=C(N)O2 (stereo not given)	CYP2C19 inh 77.2
CCOC(=O)N1CCN(C(=O)CCn2nc(-c3ccccc3)ccc2=O)CC1	none
CCOC(=O)C(C)Sc1ccc2nnc(-c3ccc(F)cc3)n2n1 (stereo not given)	none
O=C(CCCCCn1c(=O)[nH]c2ccsc2c1=O)NCc1cccs1	CYP2C9 inhib 81
O=C(c1ccc(CS(=O)(=O)c2ccccc2)o1)N1CCN(c2ncccn2)CC1	CYP2C19 inh 54.5, CYP2C9 inhib 63.5
Cc1cc(Nc2nc3ccccc3[nH]c2=O)n(-c2ccccc2)n1	CYP2C9 inhib 64
COCCNC(=O)C(C)OC(=O)c1cc2occc2n1C (stereo not given)	CYP2C9 inhib 80
CCOc1ccccc1/C=N/NC(=O)c1ccc(Cn2cc([N+](=O)[O-])cn2)o1	none
CCOC(=O)c1c(C)n(CC(COC(C)=O)OC(C)=O)c2ccc(OC(C)=O)cc12 (stereo not given)	none
CC(=O)C1=C(O)C(=O)N(CCNCCO)C1c1ccccc1 (stereo not given)	none
CCOC(=O)c1ccc2cccc(C)n2c1=O	CYP2C19 inh 88, CYP2C9 inhib 74
O=C(c1ccccc1S(=O)(=O)NCc1ccccc1)N1CCCCC1	CYP2C19 inh 89
Cc1cccc(N2CCN(C(=O)C3CCN(c4nnc(-n5cccc5)s4)CC3)CC2C)c1 (stereo not given)	none
Cc1cc(NC(=O)CSc2nc3ccccc3c(=O)n2Cc2ccccc2)no1	none
Cc1ncsc1CCSc1n[nH]c(=O)n1-c1ccccc1	none
CCOC(=O)C(C)n1cnc2c(nnn2-c2ccc(C)cc2)c1=O (stereo not given)	none
Cc1ccc(NCC(=O)N/N=C/c2ccc(OC(=O)c3ccco3)cc2)cc1	none
N#CC(=C1CCCC1)c1nc(-c2ccccc2)cs1	none
CCOc1ccc(CCNC(=O)C2CCCN(c3nn4c(=O)cc(C)nc4s3)C2)cc1 (stereo not given)	CYP2C9 inhib 63.0
COc1cc(/C=N/Nc2nc(N3CCCC3)nc(N3CCCC3)n2)ccc1O	none
CCN1CCN(C(c2ccccc2)c2nnnn2CCc2ccc(OC)c(OC)c2)CC1 (stereo not given)	none
CCOC(=O)CNC(=O)CSc1nc2cccnc2n1Cc1ccccc1	CYP2C19 inh 80
CC(C)(Oc1ccc(Cl)cc1)C(=O)Nc1ncccn1	none
CCOc1ccc(CCNC(=O)c2cc3sccc3n2C)cc1OCC	CYP2C19 inh 94, CYP2C9 inhib 67
O=C(CSc1nc(N2CCCCC2)nc(N2CCCCC2)n1)c1ccccc1	CYP2C9 inhib 78.8
